The values that follow come from PubChem BioAssay AID940 (Emory University Molecular Libraries Screening Center, 2007).

Values joined by “and” are separate entries in the source; they are usually repeats but may differ in a detail not shown here. Equal values may be shown once. In all, about 260,000 compounds went through this assay and about 2,200 (0.85%) were called active.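 The calls were made as follows: active = compounds whose cAMP rise, as percent of the full-agonist control response, exceeds 60; inactive = the rest.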 Only a selection was taken, and actives are over-represented in it overall. A structure can be active in one record and inactive in another.

Chain of Prostaglandin E2 receptor EP2 subtype (Homo sapiens) (P43116 whole entry, looked up): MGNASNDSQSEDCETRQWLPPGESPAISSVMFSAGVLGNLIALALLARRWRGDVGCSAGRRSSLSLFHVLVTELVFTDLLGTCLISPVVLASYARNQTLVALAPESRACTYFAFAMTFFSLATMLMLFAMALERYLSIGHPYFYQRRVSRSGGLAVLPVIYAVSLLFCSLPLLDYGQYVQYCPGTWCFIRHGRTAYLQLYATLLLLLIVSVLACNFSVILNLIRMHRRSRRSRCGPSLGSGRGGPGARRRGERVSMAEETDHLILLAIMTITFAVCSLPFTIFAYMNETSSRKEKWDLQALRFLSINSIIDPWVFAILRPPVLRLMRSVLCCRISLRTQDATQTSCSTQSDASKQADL

This assay addresses Prostaglandin E2 receptor EP2 subtype (Homo sapiens) (UniProt P43116). Put plainly: EP2 receptor modulators, cAMP readout, primary screen, cell-based, HTRF cAMP, PGE2 stimulation (AID 940).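 Also: rat C6 glioma line stably carrying human EP2 under a CMV promoter; the protocol text gives 20 µM as final concentration; 100% = response of wells given 1 µM PGE2.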 The note with it: EP2-expressing cells, cAMP HTRF FRET, PGE2 co-stimulation; at 25 µM; stronger effect = higher value. For orientation: TR-FRET usually uses a lanthanide donor and a delayed reading to cut background.
For the molecule `C[N+]1(C)CCOC(O)(c2ccc(-c3ccc(C4(O)C[N+](C)(C)CCO4)cc3)cc2)C1` (stereo not given), the induction was 27.6% (inactive) and 76.2% (active).
Under `COc1ccccc1/C=C/CN1C2CCC1CC(O)(c1ccccc1F)C2` (stereo not given) stands -60.2% (inactive).
Turning to `N#CC1=C(N)Oc2c(c(=O)oc3ccccc23)C1c1cc2c(cc1Cl)OCO2` (stereo not given), the induction is 0.48% (inactive).
Consider `CC(c1ccccc1)(c1ccccc1)c1ccncc1`, for which the induction was 61.2% (active).
Regarding `O=C(CN1C2CCC1CC(O)(c1ccco1)C2)NCc1ccccc1` (stereo not given), the induction is -18.4% (inactive).
Under `Cc1cccc2cc(CN(Cc3ccco3)C3(c4nnnn4C4CCCC4)CCCCC3)c(=O)[nH]c12` stands 24.8% (inactive).
In the case of `OC12CCCCC1CN(Cc1ccnc3ccccc13)CC2` (stereo not given), the induction is -29.6% (inactive).
For the molecule `O=C1CCCN1C(=O)c1cc(Cl)cc(Cl)c1`, the induction is -0.43% (inactive).
For `C=CCc1cc(CN2C3CCC2CC(O)(c2nccn2C)C3)cc(OCC)c1O` (stereo not given) the value was -31.8% (inactive).
Under `O=C(CN1C2CCC1CC(O)(c1ccccn1)C2)N1c2ccccc2Sc2ccccc21` (stereo not given) stands 8.29% (inactive).
